ADAM10 inh = inhibitors of human ADAM10; O14672; actives 0.62% (n = 370,000); inhibition, % at 7 µM; recombinant ADAM10, EDANS/DABCYL FRET peptide cleavage, 3 h;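 active means inhibition above a per-campaign cutoff equal to the mean of compounds falling between control-based bounds plus 3 SD, cut at about 20% in these data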;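 further: 0% = DMSO wells while the 100% control is not disclosed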
Target sequence (O14672 214-748 limits assumed): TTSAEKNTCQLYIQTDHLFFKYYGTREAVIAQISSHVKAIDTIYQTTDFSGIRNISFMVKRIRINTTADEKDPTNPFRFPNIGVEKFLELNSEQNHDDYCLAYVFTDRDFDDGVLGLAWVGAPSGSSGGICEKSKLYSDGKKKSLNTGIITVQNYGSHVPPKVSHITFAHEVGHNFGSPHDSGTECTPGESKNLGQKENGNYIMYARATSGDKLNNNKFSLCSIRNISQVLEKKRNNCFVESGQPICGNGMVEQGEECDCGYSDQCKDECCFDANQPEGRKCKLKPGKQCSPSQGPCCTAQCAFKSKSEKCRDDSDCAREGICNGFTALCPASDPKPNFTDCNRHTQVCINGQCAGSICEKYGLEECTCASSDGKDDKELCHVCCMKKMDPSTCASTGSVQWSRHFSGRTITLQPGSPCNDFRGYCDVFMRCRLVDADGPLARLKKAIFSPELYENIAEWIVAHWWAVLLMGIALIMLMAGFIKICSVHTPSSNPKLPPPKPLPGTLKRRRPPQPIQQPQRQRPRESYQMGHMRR
CendR NRP1 mod = alters CendR peptide binding to human NRP-1; O14786; actives 0.85% (n = 360,000); inhibition, % at 25 µM; FAM-RPARPAR peptide binding to NRP-1, fluorescence polarization;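 active means inhibition or corrected inhibition above about 18%, plus a signal ratio from 0.5 to 1.5, limit read from the data, passing the limit was not always enough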
HGIII-sPLA2 inh = Inhibits HGIII-sPLA2 liposome hydrolysis, primary screen; QFRET BODIPY PC-A2 liposome hydrolysis, fluorescence; Q9NZ20; inhibition, % at 12.2 µM; actives 0.56% (n = 370,000);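 active means inhibition above mean plus 3 SD of compounds lying within the high and low control bounds, cut at about 19% in these data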;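 further: 0% = median of test compound wells and 100% = no enzyme DMSO wells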
ADAM17 inh = inhibitors of human ADAM17 | AID 720648 | inhibition, % at 6.95 µM | actives 0.83% (n = 370,000) | P78536 | recombinant ADAM17, EDANS/DABCYL FRET peptide cleavage;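 active means inhibition above the mean of compounds lying between control limits plus 3 SD, set per campaign, cut at about 8.5% in these data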;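 further: 0% = DMSO-only wells as the low control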
KLK7 zymogen act = activates the human kallikrein-7 zymogen | P49862 | purified proKLK7, EDANS-DABCYL substrate fluorescence; 100% is mature enzyme control, 0% vehicle | activation, % at 7 µM | actives 0.9% (n = 370,000) | AID 652039;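 active means activation above the mean of all tested compounds plus 3 SD, computed per campaign excluding outliers beyond control limits, cut at about 13% in these data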
ADAM10 counter = counter-screen for ADAM17 exosite inhibitors: inhibitors of human ADAM10 | shares compounds with ADAM17 inh | recombinant ADAM10, EDANS/DABCYL FRET peptide cleavage, 3 h | inhibition, % at 6.95 µM | actives 47% (n = 2,900) | AID 743256;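 active means mean inhibition over the triplicate runs exceeds the activity threshold set in the earlier primary screen, cut at about 20% in these data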;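 further: 0% = DMSO wells and 100% = marimastat wells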
ADAM17 confirm = human ADAM17 inhibition, confirmation; shares compounds with ADAM17 inh; recombinant ADAM17, EDANS/DABCYL QFRET peptide cleavage; inhibition, % at 6.95 µM; actives 65% (n = 2,900);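 active means mean inhibition across replicates above the hit cutoff set in the primary screen, cut at about 8.5% in these data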;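 further: 0% = DMSO wells and 100% = marimastat wells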
Active calls of the source: *; · = not tested or not shown. Sampled rows, rich in hits. Any-hit rate of the full collection: about 3.4%.

SMILES	ADAM10 inh	CendR NRP1 mod	HGIII-sPLA2 inh	ADAM17 inh	KLK7 zymogen act	ADAM10 counter	ADAM17 confirm
Cc1ccc(N2CCN(C(=O)C3CCC(=O)N(Cc4ccc(Cl)cc4)C3)CC2)c(C)c1 (centres undefined)	1.9	-0.2	-4.6	8.8*	0.8	8.6	5.4
O=C(CCn1c2c(c3ccccc31)CCCC2)NNC(=O)c1ccc([N+](=O)[O-])cc1	16.3	2.9	-32.4	11.0*	-0.2	16.7	9.9*
CCOC(=O)N1CCN(C(=O)C[C@H]2C[C@@]3(C(=O)OC)C(=C[C@H](COCc4ccccc4)O[C@@H]3C)N(CCc3ccc(OC)c(OC)c3)C2=O)CC1	3.6	·	-3.4	2.5	0.2	·	·
COc1cc(OC)cc(C(=O)NNC(=O)CNC(=O)c2cccs2)c1	6.1	3.2	-0.8	9.2*	-0.5	2.8	4.2
CC(=O)Nc1ccc(S(=O)(=O)NCC(=O)OCC(=O)NCc2ccc3c(c2)OCO3)cc1	10.6	-16.0	-2.0	9.6*	-0.3	-8.2	-2.4
COC(=O)c1cc2c(c3c4cc(F)ccc4n(S(=O)(=O)c4ccccc4)c13)C(=O)N(Cc1ccc(C(F)(F)F)cc1)C2	-7.9	·	-0.3	-3.6	-0.8	·	·
O=C(NCc1ccccc1)[C@@H]1CCCN1C(=O)[C@H]1CCCN1C(=O)c1c(F)cccc1F	-1.1	·	16.5	-2.0	-0.1	·	·
COc1ccc(Nc2oc(COc3ccc(OC)cc3)nc2C#N)cc1	14.0	-12.8	-7.9	9.1*	0.4	13.0	5.6
O=C(NC(=S)Nc1ccccc1N1CCCCC1)c1ccc(-c2cccc([N+](=O)[O-])c2)o1	6.6	2.6	0.2	1.1	0.3	·	·
COc1ccc(CNC2CCC23CCCCC3)cc1OC (centres undefined)	4.8	·	8.0	-2.9	·	·	·
Cc1cc(Cl)ccc1OCCCC(=O)N1CCN(S(=O)(=O)c2ccccc2)CC1	12.7	2.0	-15.3	9.9*	1.0	30.1*	15.8*
COC(=O)CN=C1OC(=O)N2C(=O)C3=C4[C@@H](C[C@H]5C(=O)N(c6ccccc6)C(=O)[C@H]5[C@H]4[C@@]12Cc1ccccc1)[C@H]1C(=O)N(c2ccccc2)C(=O)[C@H]1[C@H]3C	13.9	-8.5	-20.1	9.8*	0.1	10.6	6.4
Cc1cccc(C(C#N)c2nc3ccccc3nc2C(F)(F)F)c1 (centres undefined)	17.9	1.2	1.8	8.7*	0.1	9.6	4.3
O=C(O)CSC1CC(=O)N(c2ccc(Cl)c(Cl)c2)C1=O (centres undefined)	4.4	12.3	-12.0	0.5	-0.3	·	·
O=C(Cc1ccc(NC(=O)C2CCCN(C(=O)c3ccccc3)C2)cc1)Nc1ccc(C(=O)N2CCOCC2)cc1 (centres undefined)	2.4	-6.6	-5.0	10.1*	0.3	-1.8	5.3
CC(=NNC(=O)c1ccncc1)c1ccccc1O	-10.0	-23.1	2.1	-2.4	0.4	·	·
Cc1ccc(Cn2nnc3c2-c2cc(F)ccc2S(=O)(=O)N(C(C)(C)C)C3)cc1	18.3	·	5.5	9.5*	0.1	23.0*	10.7*
Cc1ccccc1CN1CCN(C(=O)[C@H]2O[C@@H](n3cnc(C(N)=O)n3)[C@H](O)[C@@H]2O)CC1	-11.7	·	5.7	-3.6	0.9	·	·
CC(C)(C)c1ccc(C2(C)NC(=O)N(CC(=O)c3ccc[nH]3)C2=O)cc1 (centres undefined)	14.7	-12.8	-17.3	11.0*	0.5	3.9	3.4
Cc1ccc(S(=O)(=O)N2CCC(C(=O)OCC(=O)NCCc3ccccc3)CC2)cc1C	-1.1	9.7	-18.9	-3.7	0.2	·	·
COC(=O)[C@]12C[C@H](CC(=O)NCc3cccc(C(F)(F)F)c3)C(=O)N(CCC3=CCCCC3)C1=C[C@H](C(C)C)O[C@@H]2C1CC1	8.8	·	0.9	0.0	-0.3	·	·
CN(CC(=O)Nc1cccc(F)c1)C(=O)c1cn(-c2ccccc2)nc1-c1ccc(Cl)cc1	17.9	-6.7	-15.8	9.4*	-0.7	27.8*	17.0*
CC(=O)Oc1ccc2c(C)cc(=O)oc2c1C(=O)c1ccccc1	-64.5	-7.2	-2.7	-14.2	10.3	·	·
Cc1ccc(OCc2nnc(SCC(=O)Nc3cccc4ccccc34)n2Cc2ccco2)cc1	16.8	·	-32.1	10.0*	0.0	38.8*	19.3*
O=C1Nc2ccccc2C12OCCCO2	0.5	-1.6	-3.1	-0.4	-0.1	·	·
SMILES	ADAM10 inh	CendR NRP1 mod	HGIII-sPLA2 inh	ADAM17 inh	KLK7 zymogen act	ADAM10 counter	ADAM17 confirm
O=C(NCCN1CCC(Cc2ccccc2)CC1)C1CCCN(S(=O)(=O)c2ccc(Br)s2)C1 (centres undefined)	9.2	·	-25.4	4.1	0.5	·	·
COc1ccc(Cl)cc1NC(=O)CN(C)C(=O)CSc1ccc2c(c1)OCCO2	5.1	10.8	-7.8	8.9*	0.0	25.0*	15.1*
COC(=O)c1ccc(COc2ccccc2/C=N/NC(=O)c2cccnc2)cc1	4.6	2.0	13.0	8.7*	-12.6	16.3	7.0
Cc1cc(CSc2ccc(Cl)cc2)ccc1N	3.4	1.8	12.8	9.7*	-0.5	20.6*	8.3
CCc1ccccc1NC(=O)C1CCC(=O)N(c2ccc(OC)cc2)C1c1ccc(OC)cc1 (centres undefined)	5.0	·	-5.2	2.2	0.6	·	·
CC1CC(=O)Nc2ccccc2N1C(=O)COc1ccc2ccccc2c1 (centres undefined)	-8.7	0.3	9.8	-3.0	-0.5	·	·
COc1cc(C(Nc2ccccn2)c2ccc3ccc(C)nc3c2O)cc(OC)c1O (centres undefined)	·	-18.6	·	·	·	·	·
OC(COC(c1ccc(Cl)cc1)c1ccc(Cl)cc1)CN1CCN(c2ccccn2)CC1 (centres undefined)	15.0	-6.7	-12.8	9.1*	0.5	22.3*	13.0*
Cn1c(=O)oc2cc(S(=O)(=O)N3CCN(CCO)CC3)ccc21	-3.8	·	4.0	-0.2	1.1	·	·
C=CCN1C=C2C(=O)C(C)(OC(=O)CC)C(=O)C=C2C=C1CCCC (centres undefined)	-27.0	6.1	-1.8	-14.7	1.4	·	·
COc1ccc(OC)c(-c2csc(NC(=O)Cc3ccc(F)cc3)n2)c1	9.8	5.9	-15.0	8.6*	0.1	31.9*	15.7*
COC(=O)c1cc(-c2ccc(OC)c(OC)c2)c(=O)n2c1CCC2	-120.6	·	-2.3	-27.3	-0.2	·	·
COc1ccccc1Nc1nc(N)nc(CSC(=S)N2CC(C)CC(C)C2)n1 (centres undefined)	17.5	-7.2	-11.5	12.0*	0.3	29.6*	15.8*
C#CCCN([C@@H](CC(C)C)C(=O)OC)S(=O)(=O)c1ccc(F)cc1Br	11.6	·	2.2	6.9	-0.3	·	·
